# Assay outcomes from PubChem.
# PLAP act – activators of human placental alkaline phosphatase; P05187; purified PLAP enzyme, luminescent substrate read-out; active compounds read high; activation fold at 20 µM; 96,000 tested, 1.2% active; AID 696; in the data active = activation fold above about 2
# Target sequence (P05187 whole entry, looked up): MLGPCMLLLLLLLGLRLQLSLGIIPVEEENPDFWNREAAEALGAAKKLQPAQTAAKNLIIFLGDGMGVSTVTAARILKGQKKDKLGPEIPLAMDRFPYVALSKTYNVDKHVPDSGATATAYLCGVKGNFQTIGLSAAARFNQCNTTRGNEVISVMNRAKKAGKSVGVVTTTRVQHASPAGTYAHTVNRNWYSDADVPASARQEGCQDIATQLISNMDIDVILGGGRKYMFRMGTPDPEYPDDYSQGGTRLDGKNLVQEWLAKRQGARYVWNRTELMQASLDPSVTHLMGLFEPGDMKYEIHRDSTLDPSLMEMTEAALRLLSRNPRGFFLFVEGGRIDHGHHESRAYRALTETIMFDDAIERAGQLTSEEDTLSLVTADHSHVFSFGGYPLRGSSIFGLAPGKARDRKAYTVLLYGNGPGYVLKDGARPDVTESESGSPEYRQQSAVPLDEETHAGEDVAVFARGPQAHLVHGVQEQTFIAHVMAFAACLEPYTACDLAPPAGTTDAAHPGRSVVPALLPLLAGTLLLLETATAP
# VCAM1 TNFa inh – reduces TNF alpha induced VCAM1 expression in HUVEC. 95,000 tested, 0.48% active. AID 802. inhibition, % at 2 µM. HUVEC TNFa-induced VCAM-1 immunofluorescence, high-content imaging;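 active = inhibition above the batch mean plus 3 SD, with images confirmed as a hit by eye, cut at about 37% in these data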
# E-sel TNF inh – TNF alpha driven E-selectin expression inhibition; AID 1246; HUVEC TNFa-induced E-selectin immunofluorescence, high content; 120,000 tested, 0.71% active; inhibition, % at 2 µM;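 active = inhibition above the batch mean plus 3 SD, and confirmed as a hit on visual image review, cut at about 43% in these data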
# HUVEC tox TNFa – toxic to HUVEC cells under TNF alpha stimulation. HUVEC TNFalpha-stimulated, Hoechst cell count, imaging. 93,000 tested, 0.17% active. AID 848. cell count reduction, % at 2 µM;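 active = cell count reduction exceeding the screen mean by over 5 SD, scaled to untreated wells per plate, cut at about 78% in these data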;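 note: cells counted after 24 h of TNF alpha exposure following the 1 h pretreatment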
# F-actin modifier – cytoskeleton assembly modification | HUVEC TNFa F-actin phalloidin imaging, high content | inhibition, % at 2 µM | 91,000 tested, 0.18% active | AID 836;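 active = inhibition above the batch mean plus 3 SD and confirmed as a hit by visual image inspection, cut at about 30% in these data, passing the limit was not always enough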
# Hits are given with their value; . = inactive; / = no result given. This is a sample that favours compounds with a hit; in the whole collection about 2% have one here.
SMILES,PLAP act,VCAM1 TNFa inh,E-sel TNF inh,HUVEC tox TNFa,F-actin modifier
COc1cccc(NC(=O)c2ccc(CN3CCOCC3)cc2)c1,.,.,/,.,.
COc1ccc(OC)c(C(O)c2coc3ccc(O)c(CN4CCOCC4)c23)c1 (centres undefined),.,/,/,/,/
Cc1ccccc1-n1ncc2c([N+](=O)[O-])cc([N+](=O)[O-])cc21,.,.,.,.,.
O=C(O)c1cc2nc3c(c(C(F)(F)F)n2n1)CCc1ccccc1-3,.,85,/,.,.
O=C(Cc1cccs1)NNC(=S)NC(=O)c1ccc(F)c(F)c1,/,/,76,/,/
Cc1ccc([N+](=O)[O-])cc1S(=O)(=O)n1ccnc1C,/,/,.,/,/
CCC(C)(C)NC(=O)CN(C(=O)CNS(=O)(=O)c1ccc(C)cc1)c1ccc2c(c1)OCCO2,2,.,/,.,.
COCCNC(=O)c1ccc2c(=O)n(Cc3ccco3)c(SCC(=O)NC3CCCC3)nc2c1,2.2,.,/,.,.
CC(=O)Nc1ccc(S(=O)(=O)N2CCN(C(=O)c3cccnc3)CC2)cc1,.,.,.,.,.
Cc1cc(N2CCOCC2)nc(N)n1,/,/,.,/,/
Oc1ccc(N=Nc2n[nH]c(-c3ccc(Cl)cc3)n2)cc1,.,.,.,.,52
COc1cc(-c2ccc(NC(=O)CN3CCCCC3)c(OC)c2)ccc1NC(=O)CN1CCCCC1,/,.,.,.,.
COc1ccc(-n2c(CNc3ccc(C)cc3)nnc2SCC(=O)Nc2nc(-c3ccccc3)cs2)cc1,.,.,.,.,.
S=c1[nH]c2ccc(Cl)cc2[nH]1,/,.,.,.,.
CC(C)c1nnc(NC(=O)CCC(=O)N2CCN(C3CCCCC3)CC2)s1,.,35.9,.,.,.
O=C(CN(C(=O)CCC(=O)Nc1ccccn1)c1ccc2c(c1)OCO2)NCc1ccco1,.,.,70,.,.
Cc1ccc(-c2cc(NC(=O)CSc3n[nH]c(N)n3)n(-c3ccccc3)n2)cc1,2.3,.,.,.,.
CCn1nnnc1-c1ccc(OC)c(S(=O)(=O)Nc2ccc(C)c(C)c2)c1,.,.,.,.,.
COc1cccc(C(=O)Oc2c(CN3CCOCC3)cc(Cl)c3cccnc23)c1,2.6,.,.,.,.
O=C(CN(Cc1ccccc1F)C(=O)Cn1nnc(-c2cccs2)n1)NC1CCCCC1,.,.,.,.,.
CCOC(=O)C1C(=O)NC(N2CCCCC2)=NC1c1ccco1 (centres undefined),.,97,.,.,.
Cc1nc(NC(=O)c2ccccc2[N+](=O)[O-])sc1C(=O)N(C)C,/,/,.,/,/
Cc1ccc(C)c(NC(=O)CSc2nnc(-c3ccco3)o2)c1,.,/,.,/,/
Cc1ccc(-c2nc(NC(=O)c3nn(C)cc3[N+](=O)[O-])sc2C)cc1C,.,88.6,99.6,.,.
CSc1oc(-c2ccco2)nc1S(=O)(=O)c1ccccc1,.,.,/,82,.
SMILES,PLAP act,VCAM1 TNFa inh,E-sel TNF inh,HUVEC tox TNFa,F-actin modifier
COc1ccc2c(c1)N(C)C(=O)CC(c1ccccc1)=N2,.,.,.,.,.
COc1ccc(-c2nc(=S)[nH][nH]2)cc1,2,.,.,.,.
O=C(NCc1ccccc1)c1n[nH]nc1-c1ccccc1O,2.9,/,58.0,/,/
CCNC(=S)NNC(=O)c1cc(CC(C)C)nc2ccccc12,2.3,.,.,.,.
N#CC(c1ccc(Cl)cc1)c1ccc(Cl)nn1 (centres undefined),.,.,.,.,.
Cc1ccc(CNC(=O)C2CCN(S(=O)(=O)c3c(C)noc3/C=C/c3ccco3)CC2)cc1,.,.,57,.,.
CCOC(=O)Cc1[nH]nc2c1C(c1cccc(OC)c1OC)C(C#N)=C(N)O2 (centres undefined),2.2,/,.,/,/
Nc1nc(SCC(=O)Nc2cc(-c3ccccc3)nn2-c2ccccc2)n[nH]1,/,.,.,.,.
Cc1cccc(CSc2ncnc3nc[nH]c23)c1,2.2,/,.,/,/
Cc1ccc(-c2cc(C(=O)N/N=C/c3ccco3)[nH]n2)cc1,2.2,.,/,.,.
Cc1cc(C)c(CSc2ncnc3nc[nH]c23)c(C)c1,/,/,.,/,/
O=C(c1ccc(Br)s1)N1CCN(C/C=C/c2ccccc2)CC1,2,.,.,.,.
Cc1ccc(OCC(=O)N2CC(C)OC(C)C2)c([N+](=O)[O-])n1 (centres undefined),/,/,.,/,/
S=c1[nH]nc(-c2ccncc2)n1Cc1ccccc1,2,.,/,.,.
Cc1ccc(C2C(C(=O)c3cccs3)=C(O)C(=O)N2c2nnc(C)s2)cc1 (centres undefined),/,/,.,/,/
Cc1cc(C)cc(NC(=O)C2CCCN2/C=C/C(=O)C(F)(F)F)c1 (centres undefined),/,/,.,/,/
COc1ccc(C)cc1S(=O)(=O)Nc1cccc(SC)c1,.,51,.,.,.
COc1ccc(OCCSc2ncnc3nc[nH]c23)cc1,2,.,.,.,.
CCCCN(C(=O)Cc1cccc(F)c1)c1c(N)n(CCC)c(=O)[nH]c1=O,/,/,.,/,/
Cc1oc(-c2ccccc2)nc1C(=O)Nc1nccs1,2,.,/,.,.
Cc1ccc(SCc2[nH]nc3c2C2(C(=O)N(C)c4ccccc42)C(C#N)=C(N)O3)cc1 (centres undefined),2,.,/,.,.
COc1cccc(NS(=O)(=O)c2cc(C)ccc2OC)c1,.,.,.,.,.
CCC(C(=O)OC)n1c(-c2ccccc2)nc2ccccc2c1=O (centres undefined),/,/,64.1,/,/
CCCC(=O)c1ccc(N2CCOCC2)c(F)c1,2.1,.,.,.,.
CC(C)OC(=O)NS(=O)(=O)c1cccc([N+](=O)[O-])c1,/,/,.,/,/
SMILES,PLAP act,VCAM1 TNFa inh,E-sel TNF inh,HUVEC tox TNFa,F-actin modifier
CC(O)CNc1nc2ccccc2n1-c1ncnc2sc3c(c12)CCC3 (centres undefined),2.7,.,.,.,.
COc1ccc(-c2[nH]ncc2-c2cnn(-c3ccccc3)c2)c(O)c1,2,.,.,.,.
[N-]=[N+]=CC(=O)CC(c1ccccc1)N1C(=O)c2ccccc2C1=O (centres undefined),2,.,.,.,.
CCCCN(CCCC)c1nc(OC)nc(-n2nnc(C(C)=O)c2C)n1,.,.,.,.,.
O=C(NCc1ccccn1)C1CCN(S(=O)(=O)c2cc(Cl)ccc2Cl)CC1,/,/,.,/,/
O=C(CCCCCNc1nc(=S)[nH]c2ccccc12)NCCC1=CCCCC1,/,/,.,/,/
CCCc1ccc(Oc2cn[nH]c2-c2ccc(O)cc2O)cc1,.,.,.,.,.
CCN(CC)c1ccc2c(c1)OC(N)=C(C#N)C2c1cccnc1 (centres undefined),.,39,/,.,.
CCCNC(=O)c1ccc(OC)cc1OC,.,.,.,.,.
CCCc1cc(=O)[nH]c(SCC(=O)Nc2ccc(Br)cc2Br)n1,/,/,.,/,/
COc1ccc(/C=C/C(=O)NC(=S)N2CCSCC2)cc1,/,/,.,/,/
CCO/C(=C/c1sc2ccc(OC)cc2[n+]1CCCS(=O)(=O)[O-])CC,.,.,.,.,.
COc1ccc2nc(NC(=O)CNS(=O)(=O)c3cccs3)sc2c1,2.5,.,.,.,/
Cc1ccc(N2C(=O)[C@@H]3C(C(=O)CCN4C(=O)c5ccccc5C4=O)=NN[C@@H]3C2=O)cc1,/,/,65,/,/
CCCNC(=O)[C@H](Cc1c[nH]c2ccccc12)NC(=O)c1ccccc1Cl,/,/,.,/,/
